Experimental data: the supplement of paper PMC6411743
± gives the standard deviation of the averaged measurements. About 6,500 targets were measured; listed, in parts, are those with the largest changes and a random draw of the rest.

Compound: Nc1ncnc2c1ncn2[C@@H]1O[C@H](COP(=O)(O)OP(=O)(O)OP(=O)(O)O)[C@@H](O)[C@H]1O [adenosine triphosphate]
Assay: NP40-soluble protein abundance relative to vehicle (solubility fold change) (ratio); higher = more soluble protein in presence of ATP
Procedure, shortened: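 Values are fold changes against the detergent-processed vehicle, based on vsn-normalised intensities. Jurkat crude lysate was treated at eight concentrations from 0.1 to 10 mM (10 min at room temperature, then 3 min at 37 °C), solubilised with 0.8% NP40 and benzonase, ultracentrifuged and analysed by TMT-labelled LC-MS/MS over three independent experiments.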

Sequence of UniProt Q499Z4 (Q499Z4 whole entry): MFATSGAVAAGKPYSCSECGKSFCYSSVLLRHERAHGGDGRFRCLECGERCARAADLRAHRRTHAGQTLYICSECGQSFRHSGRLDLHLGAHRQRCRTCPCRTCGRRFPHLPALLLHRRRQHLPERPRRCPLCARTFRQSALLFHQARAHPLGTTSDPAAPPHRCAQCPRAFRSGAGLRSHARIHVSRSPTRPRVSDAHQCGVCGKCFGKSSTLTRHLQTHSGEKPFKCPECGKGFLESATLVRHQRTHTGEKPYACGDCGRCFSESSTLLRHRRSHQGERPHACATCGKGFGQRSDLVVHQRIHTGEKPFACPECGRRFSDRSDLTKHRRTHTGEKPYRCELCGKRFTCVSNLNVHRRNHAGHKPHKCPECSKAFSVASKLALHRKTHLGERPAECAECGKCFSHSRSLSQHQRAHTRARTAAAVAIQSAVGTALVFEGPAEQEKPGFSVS
Sequence of UniProt Q8TEQ8 (Q8TEQ8 whole entry): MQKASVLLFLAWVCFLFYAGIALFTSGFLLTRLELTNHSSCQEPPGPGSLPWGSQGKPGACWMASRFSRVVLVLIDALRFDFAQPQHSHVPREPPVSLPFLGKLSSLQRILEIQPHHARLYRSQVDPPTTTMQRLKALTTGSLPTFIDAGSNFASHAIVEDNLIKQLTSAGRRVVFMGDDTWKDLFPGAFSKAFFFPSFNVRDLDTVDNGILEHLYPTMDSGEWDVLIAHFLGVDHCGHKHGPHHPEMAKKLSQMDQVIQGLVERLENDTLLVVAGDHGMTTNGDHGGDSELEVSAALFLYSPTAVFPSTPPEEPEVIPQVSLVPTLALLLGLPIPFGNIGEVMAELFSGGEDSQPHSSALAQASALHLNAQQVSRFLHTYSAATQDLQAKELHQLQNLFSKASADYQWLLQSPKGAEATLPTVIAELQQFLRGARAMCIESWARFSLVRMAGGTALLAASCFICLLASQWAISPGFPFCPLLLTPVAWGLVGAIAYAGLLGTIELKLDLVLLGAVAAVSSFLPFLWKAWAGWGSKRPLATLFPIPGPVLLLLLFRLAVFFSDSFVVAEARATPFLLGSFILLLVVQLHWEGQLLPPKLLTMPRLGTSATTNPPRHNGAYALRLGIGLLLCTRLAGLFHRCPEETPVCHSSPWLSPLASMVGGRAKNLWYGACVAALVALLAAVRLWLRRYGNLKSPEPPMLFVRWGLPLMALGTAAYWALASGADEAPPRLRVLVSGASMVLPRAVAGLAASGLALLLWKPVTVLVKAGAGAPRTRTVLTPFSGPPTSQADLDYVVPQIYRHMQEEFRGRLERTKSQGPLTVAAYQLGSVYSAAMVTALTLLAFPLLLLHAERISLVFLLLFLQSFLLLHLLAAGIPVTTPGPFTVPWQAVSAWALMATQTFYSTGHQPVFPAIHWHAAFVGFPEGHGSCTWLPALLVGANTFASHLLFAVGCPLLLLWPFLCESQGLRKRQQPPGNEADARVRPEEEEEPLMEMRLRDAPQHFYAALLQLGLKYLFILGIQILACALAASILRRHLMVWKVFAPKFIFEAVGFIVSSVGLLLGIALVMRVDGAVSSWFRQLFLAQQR
Sequence of UniProt Q8N3Z6 (Q8N3Z6 whole entry): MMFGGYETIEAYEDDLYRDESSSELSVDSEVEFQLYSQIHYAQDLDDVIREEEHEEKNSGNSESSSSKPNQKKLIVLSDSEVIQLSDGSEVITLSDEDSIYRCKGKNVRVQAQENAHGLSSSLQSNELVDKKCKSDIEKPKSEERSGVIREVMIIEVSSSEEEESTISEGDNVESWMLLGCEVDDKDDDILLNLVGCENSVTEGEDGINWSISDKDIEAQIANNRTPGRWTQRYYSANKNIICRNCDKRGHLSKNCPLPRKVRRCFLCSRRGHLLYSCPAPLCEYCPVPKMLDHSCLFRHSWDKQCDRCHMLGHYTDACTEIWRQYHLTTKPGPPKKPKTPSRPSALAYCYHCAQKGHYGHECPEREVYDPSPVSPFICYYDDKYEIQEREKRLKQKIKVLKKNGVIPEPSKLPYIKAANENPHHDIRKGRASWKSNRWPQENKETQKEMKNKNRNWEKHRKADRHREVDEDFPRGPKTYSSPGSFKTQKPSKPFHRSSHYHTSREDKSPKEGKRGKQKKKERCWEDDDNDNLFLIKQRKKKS
Sequence of UniProt Q6I9Y2 (Q6I9Y2 whole entry): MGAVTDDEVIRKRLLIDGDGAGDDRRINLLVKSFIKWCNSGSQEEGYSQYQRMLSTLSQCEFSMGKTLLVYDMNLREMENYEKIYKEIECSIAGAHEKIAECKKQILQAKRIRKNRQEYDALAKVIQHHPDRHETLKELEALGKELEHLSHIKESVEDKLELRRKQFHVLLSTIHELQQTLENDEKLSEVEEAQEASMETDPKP
Sequence of UniProt Q7Z7K6 (Q7Z7K6 whole entry): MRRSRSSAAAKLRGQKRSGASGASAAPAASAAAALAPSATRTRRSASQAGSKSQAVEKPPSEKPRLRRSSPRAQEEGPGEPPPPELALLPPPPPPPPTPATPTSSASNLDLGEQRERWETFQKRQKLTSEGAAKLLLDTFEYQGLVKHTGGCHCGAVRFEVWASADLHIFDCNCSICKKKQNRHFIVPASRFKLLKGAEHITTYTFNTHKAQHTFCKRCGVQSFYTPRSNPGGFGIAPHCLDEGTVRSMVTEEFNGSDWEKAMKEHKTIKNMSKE
Sequence of UniProt Q13619 (Q13619 whole entry): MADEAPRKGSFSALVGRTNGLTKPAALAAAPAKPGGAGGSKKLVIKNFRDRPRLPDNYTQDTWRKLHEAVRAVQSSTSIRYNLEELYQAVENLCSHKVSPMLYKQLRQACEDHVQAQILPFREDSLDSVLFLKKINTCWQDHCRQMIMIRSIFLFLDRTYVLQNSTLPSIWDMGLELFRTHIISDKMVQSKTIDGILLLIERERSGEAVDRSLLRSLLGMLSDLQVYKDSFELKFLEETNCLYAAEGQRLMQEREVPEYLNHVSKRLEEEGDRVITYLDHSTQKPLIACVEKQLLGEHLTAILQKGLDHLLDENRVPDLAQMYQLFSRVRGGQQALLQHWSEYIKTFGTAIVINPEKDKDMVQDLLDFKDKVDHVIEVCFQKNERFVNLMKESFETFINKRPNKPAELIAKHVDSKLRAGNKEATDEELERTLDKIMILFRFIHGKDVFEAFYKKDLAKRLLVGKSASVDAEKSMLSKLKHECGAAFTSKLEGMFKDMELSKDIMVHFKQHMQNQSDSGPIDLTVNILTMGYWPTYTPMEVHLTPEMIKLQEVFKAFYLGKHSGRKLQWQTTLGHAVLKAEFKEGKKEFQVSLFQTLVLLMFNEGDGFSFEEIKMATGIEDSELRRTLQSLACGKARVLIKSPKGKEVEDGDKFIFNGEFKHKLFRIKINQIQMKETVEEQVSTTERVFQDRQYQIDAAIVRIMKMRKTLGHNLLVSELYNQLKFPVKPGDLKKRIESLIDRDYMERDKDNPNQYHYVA
Sequence of UniProt Q7Z2T5 (Q7Z2T5 whole entry): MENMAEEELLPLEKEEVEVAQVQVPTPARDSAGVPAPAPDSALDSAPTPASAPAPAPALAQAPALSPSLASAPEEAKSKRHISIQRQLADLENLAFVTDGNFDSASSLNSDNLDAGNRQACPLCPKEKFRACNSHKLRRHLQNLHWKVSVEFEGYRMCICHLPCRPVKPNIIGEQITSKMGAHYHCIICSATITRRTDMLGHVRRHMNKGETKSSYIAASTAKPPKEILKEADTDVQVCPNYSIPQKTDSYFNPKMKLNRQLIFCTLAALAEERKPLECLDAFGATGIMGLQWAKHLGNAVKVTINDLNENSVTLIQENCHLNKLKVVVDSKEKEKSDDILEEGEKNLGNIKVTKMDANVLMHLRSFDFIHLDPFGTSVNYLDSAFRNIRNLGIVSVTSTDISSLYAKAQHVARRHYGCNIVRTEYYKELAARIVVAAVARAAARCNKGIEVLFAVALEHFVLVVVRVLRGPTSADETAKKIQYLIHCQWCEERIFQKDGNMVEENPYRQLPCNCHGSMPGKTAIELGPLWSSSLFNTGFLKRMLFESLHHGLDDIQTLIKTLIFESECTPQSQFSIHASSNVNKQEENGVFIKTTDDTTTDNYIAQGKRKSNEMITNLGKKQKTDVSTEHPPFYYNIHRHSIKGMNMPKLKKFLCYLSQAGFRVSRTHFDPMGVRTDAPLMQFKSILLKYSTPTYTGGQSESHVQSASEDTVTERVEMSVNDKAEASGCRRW
Sequence of UniProt Q13427 (Q13427 whole entry): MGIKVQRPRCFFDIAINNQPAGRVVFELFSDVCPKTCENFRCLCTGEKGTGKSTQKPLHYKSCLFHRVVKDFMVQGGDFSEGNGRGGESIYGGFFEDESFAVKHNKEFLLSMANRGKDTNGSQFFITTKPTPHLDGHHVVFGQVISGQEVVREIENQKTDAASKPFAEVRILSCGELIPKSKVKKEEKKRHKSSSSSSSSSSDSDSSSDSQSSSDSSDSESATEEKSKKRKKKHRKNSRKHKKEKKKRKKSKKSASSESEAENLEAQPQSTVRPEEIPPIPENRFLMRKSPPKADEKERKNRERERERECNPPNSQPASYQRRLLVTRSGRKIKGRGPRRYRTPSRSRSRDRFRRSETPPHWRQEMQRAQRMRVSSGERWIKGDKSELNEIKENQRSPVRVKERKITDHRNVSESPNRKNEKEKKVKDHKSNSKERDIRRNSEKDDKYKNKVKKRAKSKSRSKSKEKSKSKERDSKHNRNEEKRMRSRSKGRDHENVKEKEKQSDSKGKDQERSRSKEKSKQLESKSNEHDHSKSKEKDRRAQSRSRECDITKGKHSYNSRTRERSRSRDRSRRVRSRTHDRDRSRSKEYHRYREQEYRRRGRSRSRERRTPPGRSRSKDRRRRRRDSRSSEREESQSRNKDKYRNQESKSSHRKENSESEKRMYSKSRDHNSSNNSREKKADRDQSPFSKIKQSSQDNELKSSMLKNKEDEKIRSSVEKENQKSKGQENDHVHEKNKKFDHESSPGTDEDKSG
Sequence of UniProt Q8N6N3 (Q8N6N3 whole entry): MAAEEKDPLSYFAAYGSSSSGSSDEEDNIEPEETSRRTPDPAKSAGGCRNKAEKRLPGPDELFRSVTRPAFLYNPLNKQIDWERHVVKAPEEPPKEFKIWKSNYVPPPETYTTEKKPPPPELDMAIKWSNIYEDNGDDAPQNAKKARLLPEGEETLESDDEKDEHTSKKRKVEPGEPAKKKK

Target	NP40-soluble protein abundance (concentration: 1mM)	NP40-soluble protein abundance (concentration: 2mM)	NP40-soluble protein abundance (concentration: 4mM)	NP40-soluble protein abundance (concentration: 6mM)	NP40-soluble protein abundance (concentration: 8mM)	NP40-soluble protein abundance (concentration: 10mM)
ZNF579 (UniProt Q8NAF0)	0.954 ± 0.03	1.06 ± 0.12	0.945 ± 0.016	0.936 ± 0.073	0.901 ± 0.045	0.887 ± 0.1
UniProt Q7Z5G4|Q7Z5G4-3	0.928 ± 0.02	0.914 ± 0.015	0.902 ± 0.019	0.885 ± 0.046	0.878 ± 0.014	0.897 ± 0.032
UniProt Q14289|Q14289-2|H0YB74	1.03 ± 0.04	1.04 ± 0.042	1.02 ± 0.04	0.981 ± 0.06	1.01 ± 0.04	1 ± 0.064
UniProt Q53GS7|Q53GS7-2	1.18 ± 0.079	1.19 ± 0.12	1.39 ± 0.24	1.54 ± 0.24	1.52 ± 0.2	1.71 ± 0.23
Q5VVD7|Q8IWE5 (UniProt Q8IWE5)	0.929 ± 0.047	0.998 ± 0.048	0.932 ± 0.04	0.953 ± 0.036	0.95 ± 0.04	0.955 ± 0.03
UniProt Q8N684|Q8N684-2|Q8N684-3	1.51 ± 0.076	1.61 ± 0.016	1.75 ± 0.065	1.81 ± 0.081	1.82 ± 0.055	1.83 ± 0.032
UniProt Q7Z5K2|Q7Z5K2-3	1.02 ± 0.011	0.995 ± 0.018	0.993 ± 0.011	1.01 ± 0.026	1.014 ± 0.0065	0.987 ± 0.029
KRR1 (UniProt Q13601)	1.12 ± 0.012	1.16 ± 0.043	1.23 ± 0.066	1.27 ± 0.047	1.29 ± 0.026	1.42 ± 0.033
ZCCHC7 (UniProt Q8N3Z6)	1.02 ± 0.19	1.2 ± 0.026	1.34 ± 0.021	1.48 ± 0.018	1.51 ± 0.15	1.79 ± 0.044
RNF20 (UniProt Q5VTR2)	0.962 ± 0.05	0.961 ± 0.02	0.935 ± 0.024	0.997 ± 0.041	0.935 ± 0.019	0.933 ± 0.017
DDX60 (UniProt Q8IY21)	1.2 ± 0.078	1.27 ± 0.093	1.66 ± 0.11	1.73 ± 0.15	1.9 ± 0.16	1.95 ± 0.11
UniProt Q13111|K7EPA1	0.987 ± 0.059	0.988 ± 0.028	0.97 ± 0.035	1.03 ± 0.031	0.977 ± 0.036	1.01 ± 0.036
UniProt Q13409|Q13409-2|Q13409-3|Q13409-7|Q13409-5	0.957 ± 0.063	0.957 ± 0.037	0.953 ± 0.059	0.994 ± 0.18	0.975 ± 0.089	0.973 ± 0.074
FLCN (UniProt Q8NFG4)	1.02 ± 0.056	1 ± 0.037	1.05 ± 0.066	0.988 ± 0.058	0.977 ± 0.07	0.974 ± 0.033
UniProt Q53HC0|Q53HC0-2	0.993 ± 0.083	0.918 ± 0.031	0.939 ± 0.082	0.993 ± 0.21	0.966 ± 0.092	0.922 ± 0.084
UniProt Q8N137|Q8N137-2|Q8N137-3|Q8N137-4|Q8N137-5	0.92 ± 0.024	1.032 ± 0.006	1.15 ± 0.056	0.983 ± 0.054	0.945 ± 0.026	0.947 ± 0.2
PIGO (UniProt Q8TEQ8)	0.991 ± 0.035	1 ± 0.062	0.996 ± 0.02	0.979 ± 0.073	0.983 ± 0.051	1.01 ± 0.039
Q5QPA5|Q9NVS2|Q9NVS2-2 (UniProt Q9NVS2)	1.07 ± 0.12	0.926 ± 0.14	0.879 ± 0.17	0.946 ± 0.39	0.887 ± 0.24	0.818 ± 0.2
UniProt Q8TEB1|Q8TEB1-2	0.948 ± 0.093	0.977 ± 0.06	0.961 ± 0.079	0.956 ± 0.054	0.942 ± 0.066	0.918 ± 0.078
UniProt Q5JUR7	1 ± 0.077	1.07 ± 0.12	1.04 ± 0.029	1.02 ± 0.13	1.05 ± 0.087	1.06 ± 0.062

Target	NP40-soluble protein abundance (concentration: 1mM)	NP40-soluble protein abundance (concentration: 2mM)	NP40-soluble protein abundance (concentration: 4mM)	NP40-soluble protein abundance (concentration: 6mM)	NP40-soluble protein abundance (concentration: 8mM)	NP40-soluble protein abundance (concentration: 10mM)
UniProt Q8N766|Q8N766-3	0.974 ± 0.082	0.977 ± 0.065	0.982 ± 0.056	0.878 ± 0.1	0.934 ± 0.013	0.977 ± 0.052
YRDC (UniProt Q86U90)	0.928 ± 0.045	0.959 ± 0.05	0.93 ± 0.028	0.885 ± 0.043	0.896 ± 0.01	0.932 ± 0.017
UniProt Q8NG08|F5H1I4	1.05 ± 0.18	1.06 ± 0.12	1.09 ± 0.16	0.955 ± 0.13	0.984 ± 0.066	1.01 ± 0.1
UniProt Q7Z2T5	1.09 ± 0.05	1.16 ± 0.051	1.27 ± 0.013	1.39 ± 0.023	1.55 ± 0.018	1.69 ± 0.051
UniProt Q7Z7K6|Q7Z7K6-3	1.08 ± 0.058	1.14 ± 0.19	1.33 ± 0.14	1.47 ± 0.24	1.56 ± 0.23	2.03 ± 0.28
UniProt Q13045|Q13045-2	1.01 ± 0.039	0.985 ± 0.042	0.974 ± 0.03	0.949 ± 0.058	0.976 ± 0.026	0.968 ± 0.051
TTC19 (UniProt Q6DKK2)	0.971 ± 0.078	0.922 ± 0.037	0.973 ± 0.043	0.923 ± 0.04	0.985 ± 0.038	0.865 ± 0.094
ZDHHC17 (UniProt Q8IUH5)	1.08 ± 0.056	0.997 ± 0.021	1.11 ± 0.082	1.02 ± 0.058	1.09 ± 0.063	1.08 ± 0.033
RABEP1 (UniProt Q15276)	0.942 ± 0.049	0.944 ± 0.032	0.928 ± 0.021	0.995 ± 0.054	0.895 ± 0.016	0.9135 ± 0.0042
UniProt Q8IWZ8	1.03 ± 0.036	1.05 ± 0.037	1.08 ± 0.034	1.11 ± 0.068	1.11 ± 0.051	1.09 ± 0.037
UniProt Q86VR2	0.91 ± 0.084	0.941 ± 0.088	0.925 ± 0.11	0.869 ± 0.037	0.906 ± 0.064	0.943 ± 0.052
UniProt Q86UT6|Q86UT6-2	1.03 ± 0.027	1.081 ± 0.0018	0.99 ± 0.06	1.01 ± 0.18	1.02 ± 0.14	1.03 ± 0.12
UniProt Q13247|Q13247-3	1.84 ± 0.25	1.98 ± 0.19	2 ± 0.21	2.28 ± 0.23	2.17 ± 0.17	2.15 ± 0.25
UniProt Q86U06|Q86U06-2|Q86U06-4|Q86U06-5|G3XAP0	1.5 ± 0.41	1.53 ± 0.31	1.48 ± 0.33	1.76 ± 0.46	1.56 ± 0.41	1.46 ± 0.49
PDCD7 (UniProt Q8N8D1)	1.22 ± 0.14	1.24 ± 0.058	1.48 ± 0.099	1.48 ± 0.024	1.49 ± 0.13	1.76 ± 0.16
UniProt Q15397	1.28 ± 0.054	1.39 ± 0.058	1.53 ± 0.073	1.6 ± 0.13	1.7 ± 0.042	1.96 ± 0.12
UniProt Q16630|Q16630-2	2.36 ± 0.24	2.68 ± 0.27	2.89 ± 0.3	3.09 ± 0.32	3.03 ± 0.2	3.05 ± 0.28
UniProt Q8N3X1|Q8N3X1-2	1.01 ± 0.026	1.11 ± 0.013	1.29 ± 0.042	1.57 ± 0.027	1.72 ± 0.08	1.9 ± 0.082
UniProt Q6Y7W6|Q6Y7W6-4|Q6Y7W6-5	1.05 ± 0.076	1.08 ± 0.05	1.1 ± 0.051	1.18 ± 0.068	1.12 ± 0.029	1.16 ± 0.045
COX17 (UniProt Q14061)	0.938 ± 0.1	0.895 ± 0.074	0.92 ± 0.1	0.963 ± 0.033	0.859 ± 0.056	0.847 ± 0.023

Target	NP40-soluble protein abundance (concentration: 1mM)	NP40-soluble protein abundance (concentration: 2mM)	NP40-soluble protein abundance (concentration: 4mM)	NP40-soluble protein abundance (concentration: 6mM)	NP40-soluble protein abundance (concentration: 8mM)	NP40-soluble protein abundance (concentration: 10mM)
UniProt Q8TDY2|Q8TDY2-2	1.04 ± 0.056	1.02 ± 0.044	1.03 ± 0.038	1.04 ± 0.042	1.01 ± 0.041	1.04 ± 0.038
GRAMD4 (UniProt Q6IC98)	1.01 ± 0.02	0.998 ± 0.02	0.994 ± 0.035	1.02 ± 0.031	1.02 ± 0.025	1.01 ± 0.02
UniProt Q6IN85	1.03 ± 0.066	0.979 ± 0.042	0.946 ± 0.041	0.991 ± 0.048	0.956 ± 0.047	0.935 ± 0.08
SNIP1 (UniProt Q8TAD8)	1.18 ± 0.044	1.22 ± 0.055	1.44 ± 0.085	1.57 ± 0.098	1.67 ± 0.11	1.8 ± 0.1
UniProt Q14643|Q14643-2|Q14643-5	1.05 ± 0.071	0.999 ± 0.065	1 ± 0.041	0.961 ± 0.07	1.02 ± 0.027	0.995 ± 0.045
PPIG (UniProt Q13427)	1.61 ± 0.22	1.69 ± 0.27	1.78 ± 0.32	1.99 ± 0.49	1.85 ± 0.43	1.95 ± 0.46
NFX1 (UniProt Q12986)	1.07 ± 0.08	1.21 ± 0.042	1.34 ± 0.041	1.46 ± 0.046	1.62 ± 0.031	1.66 ± 0.11
UniProt Q0VDD8-4	0.837 ± 0.098	0.884 ± 0.028	0.9026 ± 0.0016	0.9241 ± 0.0037	0.956 ± 0.13	1.06 ± 0.059
UniProt Q8TCD5|J3KRC4	1 ± 0.021	1.02 ± 0.04	1.01 ± 0.057	0.942 ± 0.15	1.01 ± 0.11	0.954 ± 0.091
GSPT2 (UniProt Q8IYD1)	1.035 ± 0.0061	1.023 ± 0.0095	1 ± 0.016	1.01 ± 0.02	0.991 ± 0.042	0.987 ± 0.037
UBE2V2 (UniProt Q15819)	0.932 ± 0.018	0.904 ± 0.027	0.9 ± 0.045	0.922 ± 0.032	0.885 ± 0.035	0.853 ± 0.028
UniProt Q3KQU3|Q3KQU3-4	1.08 ± 0.1	1.03 ± 0.11	1.09 ± 0.13	1.13 ± 0.26	1.1 ± 0.16	1.14 ± 0.13
UniProt Q7L4P6|Q7L4P6-2	0.995 ± 0.085	1.12 ± 0.2	1.23 ± 0.3	1.2 ± 0.21	1.02 ± 0.096	1.12 ± 0.14
PDCD11 (UniProt Q14690)	1.09 ± 0.092	1.14 ± 0.056	1.29 ± 0.062	1.5 ± 0.13	1.75 ± 0.073	2.06 ± 0.15
ZNF672 (UniProt Q499Z4)	0.994 ± 0.061	1.07 ± 0.0039	1 ± 0.089	0.93 ± 0.078	0.996 ± 0.047	0.995 ± 0.016
UniProt Q12872|Q12872-2	1.24 ± 0.083	1.33 ± 0.049	1.5 ± 0.049	1.77 ± 0.068	1.77 ± 0.066	1.93 ± 0.075
CUL4A (UniProt Q13619)	0.99 ± 0.13	0.955 ± 0.08	0.918 ± 0.08	0.89 ± 0.098	0.963 ± 0.047	0.94 ± 0.047
UniProt Q8N6N3|Q8N6N3-2	0.865 ± 0.1	0.81 ± 0.041	0.869 ± 0.13	0.822 ± 0.051	0.779 ± 0.12	0.817 ± 0.063
UniProt Q86UY6	1.39 ± 0.18	1.46 ± 0.14	1.56 ± 0.21	1.66 ± 0.26	1.69 ± 0.21	1.69 ± 0.15
THOC7 (UniProt Q6I9Y2)	1.4 ± 0.11	1.5 ± 0.15	1.73 ± 0.19	1.95 ± 0.38	2.12 ± 0.2	2.03 ± 0.26
